Source: PubChem BioAssay (NCATS)
Results filed as inconclusive are left out. A call without a number means that no potency is given here. Active and inactive are the calls of the source. The call rests on the fitted dose curve; in most records, active means well fitted cell-killing curve with a large enough effect; inconclusive means small, poorly fitted or top-dose-only effect; inactive means flat fitted curve, though single readings scatter.

Test: MultiTox-Fluor Cytotoxicity Assay - LYMP1-001 - Live Cells (AID 947)
Details: LYMP1-001 lymphoblastoid cells, live-cell protease fluorescence viability; series mostly up to 92.2 µM
Source text: NIH Chemical Genomics Center [NCGC]
NIH Molecular Libraries Screening Centers Network [MLSCN]
National Institutes of Environmental Health Sciences [NIEHS]
National Toxicology Program [NTP]
We have developed a 1536-well cell-based assay for quantitative high throughput screening (qHTS) against a number of cell lines to determine in vitro cytotoxicity of small molecules. This particular assay uses a human lymphoblastoid cell line (LYMP1-001) purchased from Coriell Institute.
NCGC Assay Protocol Summary:
The MultiTox-Fluor Cytotoxicity Assay (Promega) is a homogeneous method to simultaneously measure the relative number of live and dead cells in culture by detecting changes in cell membrane integrity. There are two fluorogenic peptide substrates in the assay reagent. Viable cells are determined when the cell-permeant substrate (GF-AFC) enters the cell and is cleaved by protease from live cells resulting in liberated fluorophore. This live-cell protease activity restricted to viable cells is proportional to cell number. The dead cells are determined by using fluorogenic cell-impermeant peptide substrate (bis-AAF-R110) which cleaved by dead cell proteases leaking from damaged cell membrane.
Using the MultiTox-Fluor Cytotoxicity Assay, the relative number of live cells was measured in the lymphoblastoid cell line with complete culture medium following compound treatment for 16 hours. The assay was performed in opaque black Kalypsys 1536-well plates. In the screen, tetraoctylammonium bromide was used as positive control. Library compounds were measured for their ability to cause acute toxicity in the cell line, as reflected by a decrease in live cell protease activity, in a concentration-dependent manner. […] AC50 values were determined from concentration-response data modeled with the standard Hill equation.
qHTS protocol for MultiTox-Fluor Cytotoxicity assay
[Step] [Parameter] [Value] [Description]
1. Reagent; 5 uL; 2500 lymphoblastoid cells/well
2. Time; 5 hr; 37 C incubation
4. Controls; 23 nL; Tetraoctylammonium bromide 6.4pM to 92 uM
5. Time; 16 hr; 37 C incubation
6. Reagent; 5 uL; MuliTox-Fluor Assay reagent
7. Time; 60 min; Room Temperature
8. Detection; live-cell fluorescence (Ex/Em=405/510); EnVision plate reader
Keywords: cell viability, cytotoxicity, lymphoblastoid cell line, fluorescence, NTPHTS, NTPHTS_NCGC, NIEHS, EPA, DSSTox, MLSMR, MLSCN, NIH Roadmap, qHTS, NCGC
Potency means the concentration at half of the fitted maximal effect.

| SMILES | Potency |
| --- | --- |
| CC(C)Nc1ccc(Nc2ccccc2)cc1 | 31.6 µM (active) |
| CC(C)(C)c1cc(O)ccc1O | inactive |
| O=C(O)C(Cl)(Cl)Cl | inactive |
| O=[N+]([O-])c1ccc(F)c([N+](=O)[O-])c1 | inactive |
| O=C1C2CC=CCC2C(=O)N1SC(Cl)(Cl)Cl (centres undefined) | 12.6 µM (active) |
| ClC=C(Cl)Cl | inactive |
| ClC(Cl)(Cl)Cl | inactive |
| C[C@]12CCC(=O)C[C@@H]1CC[C@@H]1[C@@H]2CC[C@]2(C)[C@@H](O)CC[C@@H]12 | inactive |
| O=Cc1ccco1 | inactive |
| C[C@H]1CC[C@@H]2[C@@H](C)[C@H]3[C@H](C[C@H]4[C@@H]5CC=C6CC(O[C@@H]7O[C@H](CO)[C@H](O)[C@H](O[C@@H]8O[C@H](CO)[C@@H](O)[C@H](O)[C@H]8O)[C@H]7O[C@H]7O[C@@H](C)[C@H](O)[C@@H](O)[C@H]7O)CC[C@]6(C)[C@H]5CC[C@]34C)N2C1 (some centres undefined) | 31.6 µM (active) |
| [Cl-].[Cl-].[Hg+2] | 31.6 µM (active) |
| O=C1CCO1 | inactive |
| O=C1C=CC(=O)C=C1 | inactive |
| [O]=[Cr](=[O])([OH])[O][Cr](=[O])(=[O])[OH] | inactive |
| CCOC(=O)c1ccccc1C(=O)OCC | inactive |
| S=C=S | inactive |
| COc1ccc2c(c1OC)C(=O)OC2C1c2cc3c(cc2CCN1C)OCO3 (centres undefined) | inactive |
| O=[N+]([O-])c1ccccc1 | inactive |
| C[C@H]1CCC[C@H](O)CCCCCc2cc(O)cc(O)c2C(=O)O1 | inactive |
| Oc1cc(Cl)c(Cl)cc1Cl | inactive |
| Clc1ccccc1Cl | inactive |
| NNC(N)=O | inactive |
| COC1=CC(=O)O[C@@H](/C=C/c2ccccc2)C1 | inactive |
| O=CC=O | inactive |
| C=CCN=C=S | inactive |
| CCCCCCCCOC(=O)c1ccccc1C(=O)OCCCCCCCC | inactive |
| O=C/C=C/c1ccccc1 | inactive |
| [O]=[Cd] | inactive |
| CCCCCl | inactive |
